# Like-named read-outs stand apart in the source and are kept apart here.
# How the values were obtained:
# AAK1 = system: AAK1; design: species or system human, MV4-11 + K-562 + COLO205 + SK-N-BE2 + OVCAR-8; conditions: read-out: apparent Kd, n = 1
# BMP2K = system: BMP2K; design: species or system human, MV4-11 + K-562 + COLO205 + SK-N-BE2 + OVCAR-8; conditions: read-out: apparent Kd, n = 1
# FLT4 = system: FLT4; design: species or system human, MV4-11 + K-562 + COLO205 + SK-N-BE2 + OVCAR-8; conditions: read-out: apparent Kd, compound concentrations: 100 nM and 1000 nM (sheet 'Samples'), n = 1
# GSK3A = system: GSK3A; design: species or system human, MV4-11 + K-562 + COLO205 + SK-N-BE2 + OVCAR-8; conditions: read-out: apparent Kd, compound concentrations: 100 nM and 1000 nM (sheet 'Samples'), n = 1
# GSK3B = system: GSK3B; design: species or system human, MV4-11 + K-562 + COLO205 + SK-N-BE2 + OVCAR-8; conditions: read-out: apparent Kd, compound concentrations: 100 nM and 1000 nM (sheet 'Samples'), n = 1
# NUAK1 = system: NUAK1; design: species or system human, MV4-11 + K-562 + COLO205 + SK-N-BE2 + OVCAR-8; conditions: read-out: apparent Kd; compound concentrations: 100 nM and 1000 nM (sheet 'Samples'), CATDS: 0.113358948941002; n = 1
# Q6ZSR9 = Q6ZSR9 (human, UniProt Q6ZSR9); design: species or system MV4-11 + K-562 + COLO205 + SK-N-BE2 + OVCAR-8; conditions: read-out: apparent Kd, n = 1
# Q6ZSR9, sequence (Q6ZSR9 whole entry, looked up): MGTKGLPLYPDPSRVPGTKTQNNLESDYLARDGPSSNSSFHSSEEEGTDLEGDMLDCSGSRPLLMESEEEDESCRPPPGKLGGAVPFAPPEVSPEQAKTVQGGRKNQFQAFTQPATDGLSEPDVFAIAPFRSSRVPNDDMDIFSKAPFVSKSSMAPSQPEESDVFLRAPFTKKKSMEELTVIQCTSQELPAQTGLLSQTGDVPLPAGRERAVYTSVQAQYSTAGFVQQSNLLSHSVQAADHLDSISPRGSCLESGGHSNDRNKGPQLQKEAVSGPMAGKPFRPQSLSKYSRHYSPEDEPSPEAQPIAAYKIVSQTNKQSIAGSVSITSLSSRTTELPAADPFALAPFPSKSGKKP
# CSNK2A1;CSNK2A3 = system: CSNK2A1;CSNK2A3; design: species or system human, MV4-11 + K-562 + COLO205 + SK-N-BE2 + OVCAR-8; conditions: read-out: apparent Kd, n = 1
# CSNK2A2 = system: CSNK2A2; design: species or system human, MV4-11 + K-562 + COLO205 + SK-N-BE2 + OVCAR-8; conditions: read-out: apparent Kd, n = 1
# CLK4 = system: CLK4; design: species or system human, MV4-11 + K-562 + COLO205 + SK-N-BE2 + OVCAR-8; conditions: read-out: apparent Kd, n = 1
# GAK = system: GAK; design: species or system human, MV4-11 + K-562 + COLO205 + SK-N-BE2 + OVCAR-8; conditions: read-out: apparent Kd, compound concentrations: 100 nM and 1000 nM (sheet 'Samples'), n = 1
# PKN1 = system: PKN1; design: species or system human, MV4-11 + K-562 + COLO205 + SK-N-BE2 + OVCAR-8; conditions: read-out: apparent Kd, compound concentrations: 100 nM and 1000 nM (sheet 'Samples'), n = 1
# PRKAG1 = system: PRKAG1; design: species or system human, MV4-11 + K-562 + COLO205 + SK-N-BE2 + OVCAR-8; conditions: read-out: apparent Kd, compound concentrations: 100 nM and 1000 nM (sheet 'Samples'), n = 1
# CLK1 = system: CLK1; design: species or system human, MV4-11 + K-562 + COLO205 + SK-N-BE2 + OVCAR-8; conditions: read-out: apparent Kd, n = 1
# PAK4 = system: PAK4; design: species or system human, MV4-11 + K-562 + COLO205 + SK-N-BE2 + OVCAR-8; conditions: read-out: apparent Kd; compound concentrations: 100 nM and 1000 nM (sheet 'Samples'), CATDS: 1.9668858061390699E-2; n = 1
# PKN3 = system: PKN3; design: species or system human, MV4-11 + K-562 + COLO205 + SK-N-BE2 + OVCAR-8; conditions: read-out: apparent Kd; compound concentrations: 100 nM and 1000 nM (sheet 'Samples'), CATDS: 1.86767996374981E-2; n = 1
# RET = system: RET; design: species or system human, MV4-11 + K-562 + COLO205 + SK-N-BE2 + OVCAR-8; conditions: read-out: apparent Kd, compound concentrations: 100 nM and 1000 nM (sheet 'Samples'), n = 1
# SIK2 = system: SIK2; design: species or system human, MV4-11 + K-562 + COLO205 + SK-N-BE2 + OVCAR-8; conditions: read-out: apparent Kd, compound concentrations: 100 nM and 1000 nM (sheet 'Samples'), n = 1
# [1] = compound concentrations:100 nM and 1000 nM (sheet 'Samples')
structure (smiles),measurement,setting,value
COc1cc[nH]c1/C=C1\C(=O)Nc2ccc([N+](=O)[O-])c(N3CC[C@@H](O)C3)c21 [RO0504985-000],potency estimated from few doses,"AAK1; compound concentrations: 100 nM and 1000 nM (sheet 'Samples'), CATDS: 0.119322014743116",46.2 nM
same,potency estimated from few doses,"BMP2K; compound concentrations: 100 nM and 1000 nM (sheet 'Samples'), CATDS: 0.146188418361926",33 nM
same,potency estimated from few doses,FLT4; CATDS: 3.5350973360848997E-2,1020 nM
same,potency estimated from few doses,GSK3A; CATDS: 6.9215882134984696E-2,143 nM
same,potency estimated from few doses,GSK3B; CATDS: 8.07850710279054E-2,99.7 nM
same,potency estimated from few doses,NUAK1,50.6 nM
same,potency estimated from few doses,"Q6ZSR9; compound concentrations: 100 nM and 1000 nM (sheet 'Samples'), CATDS: 0.13185454777653499",39 nM
O=C1N=C(N[C@H](CO)c2ccccc2)S/C1=C\c1ccc2ncccc2c1 [RO4554339-000],potency estimated from few doses,"AAK1; compound concentrations: 100 nM and 1000 nM (sheet 'Samples'), CATDS: 0.10816447707824001",735 nM
same,potency estimated from few doses,"CSNK2A1;CSNK2A3; compound concentrations: 100 nM and 1000 nM (sheet 'Samples'), CATDS: 0.26590884807239001",111 nM
same,potency estimated from few doses,"CSNK2A2; compound concentrations: 100 nM and 1000 nM (sheet 'Samples'), CATDS: 0.32699476113935999",80.2 nM
same,potency estimated from few doses,"Q6ZSR9; compound concentrations: 100 nM and 1000 nM (sheet 'Samples'), CATDS: 9.0735809704368106E-2",1320 nM
Cl.Cl.NCC(NC(=O)c1cc(-c2ccnc3[nH]ccc23)cs1)c1ccccc1.NCC(NC(=O)c1cc(-c2ccnc3[nH]ccc23)cs1)c1ccccc1 (stereo not drawn) [GSK1229959A],potency estimated from few doses,"AAK1; compound concentrations: 100 nM and 1000 nM (sheet 'Samples'), CATDS: 3.6384638335370603E-2",79.6 nM
same,potency estimated from few doses,"BMP2K; compound concentrations: 100 nM and 1000 nM (sheet 'Samples'), CATDS: 3.4118166315235399E-2",97.1 nM
same,potency estimated from few doses,"CLK4; compound concentrations: 100 nM and 1000 nM (sheet 'Samples'), CATDS: 1.8316449367944E-2",1240 nM
same,potency estimated from few doses,GAK; CATDS: 3.7046569699604799E-2,75.5 nM
same,potency estimated from few doses,GSK3B; CATDS: 1.8491508517635601E-2,1170 nM
same,potency estimated from few doses,PKN1; CATDS: 2.9664861147502199E-2,155 nM
same,potency estimated from few doses,PRKAG1; CATDS: 1.9025331184012301E-2,1010 nM
same,potency estimated from few doses,"Q6ZSR9; compound concentrations: 100 nM and 1000 nM (sheet 'Samples'), CATDS: 3.4885156977357598E-2",90.6 nM
CC(C)(CO)CNC(=O)c1ccc2c(c1)/C(=N/Nc1ccc(S(N)(=O)=O)cc1)C(=O)N2 [GW301784X],potency estimated from few doses,AAK1; [1],1820 nM
same,potency estimated from few doses,BMP2K; [1],1840 nM
same,potency estimated from few doses,CLK1; [1],878 nM
same,potency estimated from few doses,CLK4; [1],612 nM
same,potency estimated from few doses,CSNK2A1;CSNK2A3; [1],120 nM
same,potency estimated from few doses,CSNK2A2; [1],64.3 nM
same,potency estimated from few doses,Q6ZSR9; [1],1600 nM
Cl.Nc1nc(-c2ccc3c(c2)C(=Cc2cc(Br)c(O)c(Br)c2)C(=O)N3)cs1 [GW407323A],potency estimated from few doses,"AAK1; compound concentrations: 100 nM and 1000 nM (sheet 'Samples'), CATDS: 6.1735676660854701E-2",169 nM
same,potency estimated from few doses,"BMP2K; compound concentrations: 100 nM and 1000 nM (sheet 'Samples'), CATDS: 9.5342393431140995E-2",73.6 nM
same,potency estimated from few doses,"CLK1; compound concentrations: 100 nM and 1000 nM (sheet 'Samples'), CATDS: 4.62979117088285E-2",333 nM
same,potency estimated from few doses,"CLK4; compound concentrations: 100 nM and 1000 nM (sheet 'Samples'), CATDS: 8.6707828980110799E-2",87 nM
same,potency estimated from few doses,"CSNK2A1;CSNK2A3; compound concentrations: 100 nM and 1000 nM (sheet 'Samples'), CATDS: 5.7367661207528599E-2",199 nM
same,potency estimated from few doses,"CSNK2A2; compound concentrations: 100 nM and 1000 nM (sheet 'Samples'), CATDS: 4.5506088174881797E-2",349 nM
same,potency estimated from few doses,"Q6ZSR9; compound concentrations: 100 nM and 1000 nM (sheet 'Samples'), CATDS: 5.6700337610390401E-2",204 nM
Cl.Cn1c(=O)c(Cc2ccccc2F)cc2cnc(NC3CCOCC3)nc21 [RO3305377-001],potency estimated from few doses,"AAK1; compound concentrations: 100 nM and 1000 nM (sheet 'Samples'), CATDS: 2.16510603665701E-2",917 nM
same,potency estimated from few doses,"BMP2K; compound concentrations: 100 nM and 1000 nM (sheet 'Samples'), CATDS: 1.6723713809558501E-2",1910 nM
same,potency estimated from few doses,"CLK1; compound concentrations: 100 nM and 1000 nM (sheet 'Samples'), CATDS: 1.9184829290140398E-2",1250 nM
same,potency estimated from few doses,"CLK4; compound concentrations: 100 nM and 1000 nM (sheet 'Samples'), CATDS: 2.3036060895887101E-2",796 nM
same,potency estimated from few doses,FLT4; CATDS: 1.78487472229053E-2,1540 nM
same,potency estimated from few doses,GAK; CATDS: 3.35725694953104E-2,389 nM
same,potency estimated from few doses,GSK3A; CATDS: 3.04876999302407E-2,459 nM
same,potency estimated from few doses,GSK3B; CATDS: 2.4100870065686699E-2,722 nM
same,potency estimated from few doses,PAK4,1170 nM
same,potency estimated from few doses,PKN1; CATDS: 1.63422390888056E-2,2080 nM
same,potency estimated from few doses,PKN3,1350 nM
same,potency estimated from few doses,PRKAG1; CATDS: 2.2977618233773301E-2,801 nM
same,potency estimated from few doses,"Q6ZSR9; compound concentrations: 100 nM and 1000 nM (sheet 'Samples'), CATDS: 2.0313751812051702E-2",1070 nM
same,potency estimated from few doses,RET; CATDS: 2.33186267232918E-2,775 nM
same,potency estimated from few doses,SIK2; CATDS: 2.09056260277059E-2,998 nM
COc1cc2ncn(-c3cc(OCc4ccccc4S(C)(=O)=O)c(C#N)s3)c2cc1OC [GSK319347A],potency estimated from few doses,"AAK1; compound concentrations: 100 nM and 1000 nM (sheet 'Samples'), CATDS: 0.12685242970353799",621 nM
same,potency estimated from few doses,"BMP2K; compound concentrations: 100 nM and 1000 nM (sheet 'Samples'), CATDS: 0.286498522791794",177 nM
same,potency estimated from few doses,FLT4; CATDS: 8.0295198966638101E-2,1720 nM
same,potency estimated from few doses,GAK; CATDS: 8.54645100662135E-2,1450 nM
same,potency estimated from few doses,"Q6ZSR9; compound concentrations: 100 nM and 1000 nM (sheet 'Samples'), CATDS: 0.124049531101547",647 nM
Cl.Oc1cccc(Nc2ccnc3cc(-c4ccncc4)ccc23)c1 [GW494601A],potency estimated from few doses,FLT4; CATDS: 2.2541605457452998E-2,773 nM
same,potency estimated from few doses,GAK; CATDS: 8.36996948680125E-2,14.1 nM
same,potency estimated from few doses,RET; CATDS: 7.2637191041935695E-2,19 nM
same,potency estimated from few doses,SIK2; CATDS: 2.1329898966899598E-2,1020 nM

# Source: PMC11062922 (Nature Chemical Biology, 2023)
